Bioassay records as filed in PubChem BioAssay.
HT1080NT lethal: qHTS for induction of synthetic lethality in tumor cells producing 2HG: qHTS for the HT-1080-NT fibrosarcoma cell line. HT-1080-NT fibrosarcoma viability, CellTiter-Glo ATP luminescence, 48 h. Potency, µM (doses to about 46.1 µM), for inactives: at the top dose activity, negative = less viability, actives largely listed as cytotoxic. 1.6% of 360,000 active;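 also: NT is the 2HG producing partner of a matched IDH1 knockdown line; 0% = DMSO-treated cells and -100% = media-only wells without cells; nearly all actives have a fitted effect of over 55% in size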
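Fibrosarcoma NT cells, 750 per well in 5% FBS RPMI, were exposed to compound for 48 hours. Viability: CellTiter-Glo luminescence.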
HT1080 IDH1KD tx: qHTS for induction of synthetic lethality in tumor cells producing 2HG: qHTS for the HT-1080-IDH1KD cell line | Potency, µM (doses to about 46.1 µM), for the others: top-dose activity, negative = toxicity, usual class: cytotoxic | HT-1080 IDH1 knockdown viability, ATP luminescence, 48 h | AID 686971, 2013 | 2% of 360,000 active;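 also: 0% = DMSO wells and -100% = cell-free medium wells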
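In this qHTS, HT-1080 cells depleted of IDH1 are exposed for 48 h at 37 °C to compound titrations. Toxicity is scored from CellTiter-Glo luminescence, with DMSO as full viability and medium alone as none.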
SW480 rerep: A quantitative high throughput screen for small molecules that induce DNA re-replication in SW480 colon adenocarcinoma cells. SW480 DNA re-replication, Hoechst DNA content imaging, 48 h. Potency, µM (titrated, usually from 46.1 µM), without a hit: at the highest dose re-replication activation, hits mostly activators. 1.8% of 340,000 active; also: % of control where 0% means no effect; nearly all actives have a fitted effect of over 55% in size
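Image-based read-out: total Hoechst fluorescence of nuclei (405 nm excitation, 500-530 nm emission), with hits raising the fraction of high-intensity nuclei. SW480 colon cells incubated 48 hr with compounds at 37 C.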
MCF10A rerep: A quantitative high throughput screen for small molecules that induce DNA re-replication in MCF 10a normal breast cells. MCF 10A DNA re-replication, Hoechst nuclear intensity, 48 h. Potency, µM (top dose mostly 46.1 µM), for the others: top-dose activity, positive = re-replication, most hits filed as activators. 2.9% of 350,000 active. AID 624296, 2012; also: % of control where 0% means no effect; nearly all actives have a fitted effect of over 50% in size
KB-3-1 tox: qHTS assay for MDR1-selective chemotherapeutics: Primary screen using the parental adenocarcinoma cell KB-3-1 | 1.4% of 400,000 active | Potency, µM (series often up to 46.1 µM), usual class: cytotoxic | KB-3-1 viability, CellTiter-Glo ATP luminescence, 72 h | AID 1347075, 2019; also: % is scaled to controls: 0 for no effect and ±100 for the full control effect; nearly all actives have a fitted effect of over 60% in size
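Using CellTiter-Glo luminescence, growth of non-resistant KB-3-1 adenocarcinoma cells is assessed 72 h after pin-tool compound addition at 37 °C. Normalized responses across the concentration series yield fitted curves.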
KB-V1 MDR tox: qHTS assay for MDR1-selective chemotherapeutics: Primary screen using the drug-selected MDR subline cells KB-V1; KB-V1 MDR cells viability, CellTiter-Glo, 72 h; Potency, µM (highest dose often 46.1 µM), actives largely listed as cytotoxic; 3.4% of 400,000 active; AID 1347076, 2019; also: % is scaled to controls: 0 for no effect and ±100 for the full control effect; nearly all actives have a fitted effect of over 60% in size
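KB-V1, DMEM (no phenol red) + 10% FBS; cpd pin-transferred, titration series; 72 h, 37 degrees C; CellTiter-Glo, luminescence. Data normalized, curve-fit.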
An asterisk follows results filed as active; ! = not confirmed by another sample. This is a sample that favours compounds with a hit; in the whole collection about 7.9% have one here. Calls follow the shape of the dose curve; as a rule, active = well fitted curve in the direction sought with a large enough effect; inconclusive = small, poorly fitted or top-dose-only effect, or another doubt; inactive = no such curve, though single readings can be large; an effect the other way counts as inactive or inconclusive. Potency is read from the fitted curve at half-maximal effect.

Results for COc1cccc(-c2csc(N3CCN(C(=O)C4CCCCC4)CC3)n2)c1 ?
HT1080NT lethal: 2%; HT1080 IDH1KD tx: -4%; SW480 rerep: 4%; MCF10A rerep: 15µM*; KB-3-1 tox: inconclusive; KB-V1 MDR tox: 18µM*

What do the screens show for `COCCn1c(-c2cccs2)nc2nc3ccccc3nc21`?
HT1080NT lethal: -1%; HT1080 IDH1KD tx: -5%; SW480 rerep: 7.3µM*; MCF10A rerep: inconclusive; KB-3-1 tox: inactive; KB-V1 MDR tox: inactive

What do the screens show for `Cc1cc(C)cc(OCC(=O)N(C)CC(=O)Nc2ccc(Cl)c(C(F)(F)F)c2)c1`?
HT1080NT lethal: -2%; HT1080 IDH1KD tx: -24%; SW480 rerep: 3%; MCF10A rerep: 6.5µM*; KB-3-1 tox: inconclusive; KB-V1 MDR tox: inactive

How did CCOC(=O)c1c(C)nc2sc3c(=O)n(-c4ccc(C(C)=O)cc4)cnc3c2c1-c1ccc(OC)cc1 do in these assays?
HT1080NT lethal: 12%; HT1080 IDH1KD tx: 16%; SW480 rerep: -8%; MCF10A rerep: -5%; KB-3-1 tox: inactive; KB-V1 MDR tox: inactive

Results for COc1ccc(-n2cc(-c3ccccc3)c3c(NN4CCOCC4)ncnc32)cc1 ?
HT1080NT lethal: -25%; HT1080 IDH1KD tx: -23%; SW480 rerep: 3%; MCF10A rerep: inconclusive; KB-3-1 tox: inactive; KB-V1 MDR tox: inconclusive

Results for COc1cc(CCN(C(=O)c2cccc(S(C)(=O)=O)c2)C(CCc2ccccc2)c2nc3ccccc3[nH]2)cc(OC)c1 (stereo not given) ?
HT1080NT lethal: -19%; HT1080 IDH1KD tx: -22%; KB-3-1 tox: inactive; KB-V1 MDR tox: inconclusive

Results for NS(=O)(=O)c1ccc(N/N=C/c2cn(-c3ccccc3)nc2-c2ccccc2)c([N+](=O)[O-])c1 ?
HT1080NT lethal: -9%; HT1080 IDH1KD tx: -14%; SW480 rerep: -33%; MCF10A rerep: 23%; KB-3-1 tox: inconclusive; KB-V1 MDR tox: inconclusive

What do the screens show for `COc1ccc(OC)c(N2C(=O)CC(Cc3cc(C)cc(C)c3)C2=O)c1` (stereo not given)?
HT1080NT lethal: inconclusive; HT1080 IDH1KD tx: inconclusive; SW480 rerep: inconclusive; MCF10A rerep: 7%; KB-3-1 tox: 6.5µM*; KB-V1 MDR tox: inconclusive

Results for CCCCCN1C=CC(=C2C(=O)c3ccccc3C2=O)C=C1 ?
HT1080NT lethal: 23µM*; HT1080 IDH1KD tx: 9.2µM*; SW480 rerep: 8%; MCF10A rerep: 7%; KB-3-1 tox: inactive; KB-V1 MDR tox: 9.2µM*

Results for O=C(N/N=C/c1cc(Br)c(O)c(Br)c1)c1cc2c(ccc3ccccc32)o1 ?
HT1080NT lethal: -26%; HT1080 IDH1KD tx: inconclusive; SW480 rerep: inconclusive; MCF10A rerep: 8.2µM*; KB-3-1 tox: inactive; KB-V1 MDR tox: inconclusive

How did COc1ccc(S(=O)(=O)N2CCC(C(=O)NCCC(=O)Nc3cccc(Cl)c3)CC2)cc1 do in these assays?
HT1080NT lethal: -4%; HT1080 IDH1KD tx: -13%; SW480 rerep: inconclusive; MCF10A rerep: 21µM*; KB-3-1 tox: inactive; KB-V1 MDR tox: inactive

How did CN1CCN(CC(=O)Nc2c(C(=O)c3ccccc3)oc3ccccc23)CC1 do in these assays?
HT1080NT lethal: 23µM*; HT1080 IDH1KD tx: 21µM*; SW480 rerep: inconclusive; MCF10A rerep: 30%; KB-3-1 tox: inactive; KB-V1 MDR tox: inactive

Results for Cc1ccc(S(=O)(=O)N2CCC(=O)N(C(COCc3ccc(C(F)(F)F)cc3)Cc3ccccc3)CC2)cc1 (stereo not given) ?
HT1080NT lethal: 3%; HT1080 IDH1KD tx: -2%; SW480 rerep: 25%; MCF10A rerep: 3.7µM*; KB-3-1 tox: inactive; KB-V1 MDR tox: inactive

Results for COc1ccc(C(=O)OCC(=O)NC(C)CCc2ccccc2)cc1OC (stereo not given) ?
HT1080NT lethal: -5%; HT1080 IDH1KD tx: 2%; SW480 rerep: -20%; MCF10A rerep: -4%; KB-3-1 tox: inactive; KB-V1 MDR tox: inactive

How did O=c1/c(=C\c2ccc3c(c2)OCO3)sc2n1CCCN=2 do in these assays?
HT1080NT lethal: 1%; HT1080 IDH1KD tx: -4%; SW480 rerep: 8%; MCF10A rerep: 11%; KB-3-1 tox: inactive; KB-V1 MDR tox: 13µM*

What do the screens show for `CCOc1nc(NC(=O)NS(=O)(=O)Oc2ccc(Cl)cc2)nc(-c2ccccc2)n1`?
KB-3-1 tox: inactive; KB-V1 MDR tox: inactive

How did CN1CCN(CCCN2c3ccccc3Sc3ccc(C(F)(F)F)cc32)CC1 do in these assays?
HT1080NT lethal: 21µM*!; HT1080 IDH1KD tx: inconclusive; SW480 rerep: inconclusive; MCF10A rerep: 23µM*; KB-3-1 tox: inconclusive; KB-V1 MDR tox: 21µM*!

Results for CCn1c(SCC(=O)NCCc2ccccc2)nnc1-c1cccs1 ?
HT1080NT lethal: -4%; HT1080 IDH1KD tx: 5%; SW480 rerep: -10%; MCF10A rerep: 1%; KB-3-1 tox: inactive; KB-V1 MDR tox: 21µM*

How did O=C(NCCN1CCOCC1)c1ccc(S(=O)(=O)Nc2ccccc2)cc1 do in these assays?
HT1080NT lethal: 7%; HT1080 IDH1KD tx: -3%; SW480 rerep: 1%; MCF10A rerep: 2%; KB-3-1 tox: inactive; KB-V1 MDR tox: inactive

How did COc1ccccc1NC(=O)N1CCCC1C(=O)Nc1ccc2c(c1)OCCO2 (stereo not given) do in these assays?
HT1080NT lethal: 5%; HT1080 IDH1KD tx: 9%; SW480 rerep: 2%; MCF10A rerep: -5%; KB-3-1 tox: inactive; KB-V1 MDR tox: inactive

How did COc1ccc(OC)c(Cc2nnc(CCC(=O)NC3CCCCCCC3)o2)c1 do in these assays?
HT1080NT lethal: -9%; HT1080 IDH1KD tx: 2%; SW480 rerep: -3%; MCF10A rerep: 4%; KB-3-1 tox: inactive; KB-V1 MDR tox: inactive

Results for CN(c1ccccc1C(=O)Nc1ccc(F)c(Cl)c1)S(C)(=O)=O ?
HT1080NT lethal: 20%; HT1080 IDH1KD tx: 4%; SW480 rerep: -5%; MCF10A rerep: -2%; KB-3-1 tox: inactive; KB-V1 MDR tox: inactive

What do the screens show for `Cc1nn(Cc2ccc(F)cc2)c(C)c1NC(=O)C1c2ccccc2Oc2ccccc21`?
HT1080NT lethal: -17%; HT1080 IDH1KD tx: -12%; SW480 rerep: 1%; MCF10A rerep: 18µM*; KB-3-1 tox: inactive; KB-V1 MDR tox: inactive

Results for CN1CCN(c2ccc(CNC[C@H]3O[C@@H](n4cnc5c(=O)[nH]c(N)nc54)[C@H](O)[C@@H]3O)c(F)c2)CC1 ?
HT1080NT lethal: 9%; HT1080 IDH1KD tx: 12%; KB-3-1 tox: inactive; KB-V1 MDR tox: inactive

What do the screens show for `Cc1cc(S(=O)(=O)Nc2ccc(N(C)C)cc2)c(C)s1`?
HT1080NT lethal: -11%; HT1080 IDH1KD tx: -26%; SW480 rerep: 3%; MCF10A rerep: 3%; KB-3-1 tox: inactive; KB-V1 MDR tox: 16µM*
